# Screening results as filed in PubChem.
# RORg inh = blocks mouse ROR gamma transcriptional activity. P51450. Drosophila S2 Gal4-RORgamma UAS-luciferase reporter, 20 h. Potency, µM (series often up to 53.6 µM), without a hit: at the top dose activity change, negative = inhibition, hits mostly inhibitors. 310,000 compounds, 5.4% hits. AID 2551; note: nearly all actives have a fitted effect of over 60% in size
# Target sequence (P51450 whole entry, looked up, the tested form may be a part): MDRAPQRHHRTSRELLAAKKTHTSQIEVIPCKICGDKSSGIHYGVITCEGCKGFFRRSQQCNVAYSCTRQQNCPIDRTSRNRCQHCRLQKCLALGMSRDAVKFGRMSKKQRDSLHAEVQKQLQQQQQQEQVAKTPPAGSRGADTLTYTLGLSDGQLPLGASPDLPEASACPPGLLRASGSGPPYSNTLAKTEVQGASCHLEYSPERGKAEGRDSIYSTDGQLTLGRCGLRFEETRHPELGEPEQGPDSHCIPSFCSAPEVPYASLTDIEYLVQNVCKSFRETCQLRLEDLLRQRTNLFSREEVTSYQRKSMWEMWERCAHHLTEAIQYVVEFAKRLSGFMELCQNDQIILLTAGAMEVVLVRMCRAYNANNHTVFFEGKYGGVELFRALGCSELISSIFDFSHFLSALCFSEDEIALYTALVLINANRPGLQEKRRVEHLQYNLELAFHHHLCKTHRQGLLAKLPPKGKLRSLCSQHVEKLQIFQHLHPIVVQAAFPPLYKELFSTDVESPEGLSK
#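 Drosophila Schneider cells stably carrying a metallothionein-driven Gal4 DBD–ROR gamma fusion and a UAS-Photinus luciferase reporter were exposed to compound for 1 hr, then induced with copper sulfate (700 uM final) for 20 hr at ambient temperature before luminescence reading.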
# TDP1 inh = inhibitors of human tyrosyl-DNA phosphodiesterase TDP1 | Potency, µM (series often up to 130 µM), without a hit: top-dose activity change, negative = inhibition, actives largely listed as inhibitors | recombinant TDP1, AlphaScreen DNA substrate cleavage | AID 485290 | 350,000 compounds, 0.28% hits; note: nearly all actives have a fitted effect of over 40% in size
#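 Tdp1 1 nM final; 15 min RT w/ cpd; substrate 15 nM, 5 min; beads 10 ug/ml, 10 min; AlphaScreen read. Neg ctrl: no enzyme.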
# VP16 counter = counter-screen for ROR gamma inhibitors: Gal4-VP16 reporter; Drosophila S2 Gal4-VP16 UAS-luciferase, luminescence, 20 h; 310,000 compounds, 3.5% hits; AID 2546; Potency, µM (top dose mostly 53.6 µM), without a hit: at the highest dose activity, negative = inhibition, actives largely listed as inhibitors;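 note: Gal4-VP16 expression switched on by copper sulfate through the metallothionein promoter; nearly all actives have a fitted effect of over 50% in size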
# DT40 TDP1 no CPT = qHTS for Inhibitors of human tyrosyl-DNA phosphodiesterase 1 (TDP1): qHTS in cells in absence of CPT | Potency, µM (titrated, usually from 46.2 µM), inactives show top-dose activity change, negative = growth inhibition, hits mostly inhibitors | DT40 Tdp1-/- hTDP1 cells, no CPT, ATP luminescence, 48 h | 420,000 compounds, 15% hits; note: nearly all actives have a fitted effect of over 55% in size
#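 Growth kinetics read by CellTiter-Glo luminescence after ≥48 hr at 37 °C. Cells: DT40 Tdp1-/- stably carrying human TDP1, 400 per well, compound exposure in the absence of CPT (DMSO vehicle).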
# DT40 TDP1 CPT = DT40-hTDP1 cell growth loss with CPT. chicken DT40 Tdp1-/-;hTDP1 cells + 20 nM CPT, ATP luminescence, 48 h. Potency, µM (top dose mostly 46.2 µM), for inactives: at the top dose activity change, negative = growth inhibition, usual class: inhibitors. 420,000 compounds, 12% hits; note: nearly all actives have a fitted effect of over 55% in size
#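 Chicken DT40 Tdp1-/- cells complemented with human TDP1, 400 cells/well, exposed to compounds plus 20 nM camptothecin for at least 48 h at 37 C; viability read as ATP content by CellTiter-Glo luminescence.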
# * marks the source's active call; other numbers are inactive results; ? = inconclusive; nt = no result shown; ! = not active in a repeat; [ ] = dose if it differs, or a comment. A selection: hits, their analogues and other compounds. The true share with any hit is near 19%. Calls come from the whole dose curve; as a rule, active = well fitted curve in the direction sought with a large enough effect; inconclusive = small, poorly fitted or top-dose-only effect, or another doubt; inactive = no such curve, though single readings can be large; an effect the other way counts as inactive or inconclusive. % is set by controls: 0 for no effect and ±100 for the full control effect; potency is the fitted concentration of half-maximal effect.
SMILES,RORg inh,TDP1 inh,VP16 counter,DT40 TDP1 no CPT,DT40 TDP1 CPT
CCCOc1ccc(N2C(=O)CC(SC(=NC)Nc3ccc(F)cc3)C2=O)cc1 (configuration not stated),-2.3%,-2.3%,-12.5%,?,-20.1%
C=CCc1ccccc1OCCSc1nc(-c2ccc(C(C)(C)C)cc2)nc2cc(=O)[nH]n12,nt,5.3%,nt,?,23.1µM*
CCc1ccccc1OCC(=O)Nc1cc(S(=O)(=O)N(CC)CC)ccc1N1CCOCC1,nt,0.5%,nt,16.4µM*,20.6µM*
CNc1nc(C#N)nc(Nc2ccccc2)n1,nt,9.7%,?,nt,nt
Cc1ccc(CSC2=NS(=O)(=O)c3ccccc32)cc1,nt,-2.4%,nt,11.2µM*,8.91µM*
CCC(NC(=O)NNC(N)=S)(C(F)(F)F)C(F)(F)F,11.2µM*,nt,-14.8%,-4.5%,-9.2%
COC(=O)C1=C(C)N(c2ccc(C)c(C)c2)/C(=C/c2ccc(O)cc2)C1=O,?,-2.7%,?,2.8%,3.1%
COC(=O)c1c(NC(=O)CCCC(=O)O)sc2c1CCC2,-13.1%,-10.9%,-4.5%,-3.5%,-5.7%
COc1ccc(Sc2ccc(-c3nc4cnccn4c3NC3CCCCC3)cc2OC)cc1,nt,1.8%,nt,13µM*,14.6µM*
COC(=O)C1Sc2[nH]c(=O)sc2C2c3ccccc3OC(=O)C12 (configuration not stated),8.8%,-2.0%,-1.5%,5.3%,-1.2%
CN1CCN(CCOc2ccc(-c3ccccc3)cc2)CC1,nt,7.3%,nt,?,?
CN(C)S(=O)(=O)c1cccc(NC(=O)NCCCl)c1,2.0%,-1.2%,-1.7%,0.6%,-9.9%
CCOc1ccc2nc(S(=O)(=O)NC(=O)C3(C)CCN3C(=O)c3c(C)noc3C)sc2c1 (configuration not stated),nt,nt,nt,-9.2%,-0.9%
Cc1cnc(C(=O)OCC(=O)c2cccc3ccccc23)cn1,nt,-7.3%[0.505 µM],nt,-21.6%,?
COc1cc(C(=O)NCC(c2ccccc2)N(C)C)ccc1OCc1c(C)noc1C (configuration not stated),nt,-0.4%,nt,?,16.4µM*
C/C=C/c1ccc(OCC(=O)Nc2ccncc2)c(OC)c1,?,nt,?,?,18.4µM*
O=C(Nc1cccc(C(=O)Nc2ccc(F)cc2F)c1)c1ccccc1,0.2%,nt,-9.0%,?,-21.5%
CC(C)CNC(=O)/C(C#N)=C1\N=C(NC(=O)c2ccco2)c2ccccc21,3.2%,4.8%,-6.1%,?,?
Cc1cc(C)cc(NC(=O)CCCc2nnc3n(CC(C)C)c(=O)c4sccc4n23)c1,nt,7.7%,nt,?,?
Cc1ccc(NS(=O)(=O)c2ccc(C(=O)N3CCN(S(=O)(=O)c4ccccc4)CC3)cc2)cc1,nt,1.5%,nt,7.31µM*,11.6µM*
O=C(NCC1CCN(Cc2ccc(F)cc2)CC1)C1CCCN(c2ncnc3c2nc2n3CCCCC2)C1 (configuration not stated),8.9%,3.9%,-5.0%,?,?
Cc1nc2cc(-c3ccccc3)nn2c(C)c1CCC(=O)N1CCN(c2ccc(F)cc2)CC1,nt,2.3%,nt,10.3µM*,23.1µM*
O=C(Cn1ncc2c3ccccc3n(Cc3ccc(F)cc3)c2c1=O)NC1CCCCCC1,nt,0.0%,nt,?,?
CCCn1c(CN(Cc2ccccc2)Cc2ccccc2)nc2c1c(=O)n(C)c(=O)n2C,-12.6%,2.6%,?,14.6µM*,23.1µM*
Cc1ccc(C)c(C(=O)COC(=O)c2nn(C)c(=O)c3ccccc23)c1,nt,-5.4%[56.1 µM],nt,-25.9%,2.1%
SMILES,RORg inh,TDP1 inh,VP16 counter,DT40 TDP1 no CPT,DT40 TDP1 CPT
COc1ccc(NC(=O)c2ccc(CNc3c(N4CCCC4)c(=O)c3=O)cc2)cc1Cl,28.6%,nt,-5.1%,-9.8%,-17.2%
COC(=O)c1cn(C(=O)c2ccc(C)cc2)c2ccccc12,-19.7%,-5.1%,-3.8%,16.4µM*,18.4µM*
Oc1cc(-c2cccs2)cc2c1OCCN(Cc1cn[nH]c1-c1ccc(Cl)cc1)C2,nt,nt,nt,?,18.4µM*
Cc1ccc(NS(=O)(=O)c2ccc(C(=O)N3CCOCC3)cc2)cc1,nt,-5.6%,nt,?,?
Cc1ccc([C@H]2C[C@H](O)[C@@H](n3cc(-c4ccc(F)cc4)nn3)CN2C(=O)c2cccs2)cc1,nt,nt,nt,18.4µM*,?
CCOC(=O)c1cccc(NC(=O)c2cc3cc4ccc(C)cc4nc3s2)c1,nt,0.0%,nt,14.6µM*,14.6µM*
CN1OC[C@@H]2CN(C(=O)C(C)(C)C)[C@H](c3ccc(-c4cc5ccccc5o4)cc3)C[C@@H]21,nt,nt,nt,20.6µM*,?
O=C(NCC1CCN(C(=O)c2ccc([N+](=O)[O-])cc2)CC1)C(=O)Nc1ccccc1,18.6%,2.5%,6.8%,20.6µM*,?
CCCCCOc1ccc(C(=O)NCC(=O)NCC(=O)OCC)cc1,-26.4%[10 µM],3.0%,-0.6%,20.6µM*,18.4µM*
Cc1ccc(OCC(=O)N(Cc2ccco2)Cc2ccc(C)o2)cc1,nt,7.0%,nt,16.4µM*,16.4µM*
CCOC(=O)c1c(NC(C)=O)c2c3c(sc2n1Cc1nc(-c2cccc(Cl)c2)oc1C)CCCC3,nt,-1.0%,nt,0.5%,13.0%
COc1ccccc1CC(=O)N1CCN(c2ccccn2)CC1,?,3.9%,-0.2%,-3.9%,-3.8%
CCn1c(-c2cc(OC)c(OC)c(OC)c2)n[nH]c1=S,?,4.8%,18.9%,18.3%,1.4%
Cc1cc(C)cc(NC(=O)Cc2csc(COc3cccc(C)c3)n2)c1,nt,-2.6%,nt,-20.1%,-19.8%
CCN(C[C@H]1N[C@@](Cc2ccccc2)(C(=O)OC)[C@H]2C(=O)N(C)C(=O)[C@@H]12)C(=O)c1ccc(C)cc1,nt,1.9%,nt,-18.3%,-9.6%
Cn1cccc1CNC1CCCCC1,3.1%,-4.7%,2.8%,-5.3%,-3.3%
Cc1onc(-c2ccccc2)c1C(=O)OCC(=O)N(C)c1ccccc1,nt,-3.5%,nt,-27.0%,-17.2%
S=c1[nH]nc(CN2CCCC2)n1Cc1ccccc1,11.2µM*,-2.6%,-8.1%,0.5%,-6.3%
CCc1nnc(NC(=O)C2CCN(c3ncnc4sc(C)c(C)c34)CC2)s1,nt,0.6%,nt,-14.3%,-21.1%
CC(c1ccccc1)n1c(-c2ccc(C(C)(C)C)cc2)n[nH]c1=S (configuration not stated),7.08µM*,6.1%,7.08µM*,?,-0.3%
COc1ccc(C(=O)CC(=O)C(=O)Nc2c(C)cccc2C)cc1,6.31µM*,nt,5.62µM*,9.2µM*,20.6µM*
